The structures appear in SMILES notation. The whole screen tested about 360,000 compounds, of which about 10,000 (2.8%) were called active. About 4% were inconclusive and are not listed. Many of the other results were omitted from the sample, so actives are more common in it than they were. Unmarked numbers belong to inactive results. Calls follow the shape of the dose curve; as a rule, active = well fitted inhibition curve with a large enough effect; inconclusive = small, poorly fitted or top-dose-only effect; inactive = flat fitted curve, though single readings scatter.

Drawing on PubChem BioAssay AID720504 (National Center for Advancing Translational Sciences (NCATS), 2013), this text covers max response, negative = inhibition and Potency for 44 compounds.
% is scaled to controls: 0 for no effect and ±100 for the full control effect; potency is read from the fitted curve at half-maximal effect.

In the experiment the target is Serine/threonine-protein kinase PLK1 (Homo sapiens) (UniProt P53350). As to the kind of experiment: qHTS for Inhibitors of PLK1-PDB (polo-like kinase 1 - polo-box domain): Primary Screen. Also: nearly all actives have a fitted effect of over 65% in size. As to max response, negative = inhibition: series mostly up to about 57 µM. The following applies: Plk1 PBD binding of FITC phosphopeptide, fluorescence polarization. The text has this: The polo-like kinase 1 (Plk1) is a member of a conserved subfamily of serine / threonine protein kinases that plays a pivotal roles in cell proliferation. It has a C-terminal non-catalytic region called the polo-box domain (PBD) that plays a crucial role in the subcellular localization of the Plk1. […] Furthermore, depletion of the overexpressed Plk1 by RNAi efficiently induces apoptotic cell death in cancer and reduces tumor growth in mouse xenograft models. Thus, targeting Plk1 is an appealing strategy for anti-cancer therapy. Therefore, this project aimed to screen the Molecular Libraries Small Molecule Repository (MLSMR) using a novel approach to find inhibitors that target the Plk1 PBD instead of the conventional N-terminal catalytic domain. This project employed a fluorescence polarization (FP) assay using a FITC-conjugated phospho-9-mer (p-9-mer) peptide and purified human Plk1 PBD protein. The identified small molecule inhibitors of Plk1 PBD can then further be developed into useful tools for biomedical and clinical research that complements or replaces current relevant disease therapy. NIH Chemical Genomics Center [NCGC] NIH Molecular Libraries Probe Centers Network [MLPCN] MLPCN Grant: MH100728 Assay Submitter (PI): Kyung Lee, NCI
Sequence of Serine/threonine-protein kinase PLK1 (Homo sapiens) (P53350 whole entry, looked up, the tested form may be a part): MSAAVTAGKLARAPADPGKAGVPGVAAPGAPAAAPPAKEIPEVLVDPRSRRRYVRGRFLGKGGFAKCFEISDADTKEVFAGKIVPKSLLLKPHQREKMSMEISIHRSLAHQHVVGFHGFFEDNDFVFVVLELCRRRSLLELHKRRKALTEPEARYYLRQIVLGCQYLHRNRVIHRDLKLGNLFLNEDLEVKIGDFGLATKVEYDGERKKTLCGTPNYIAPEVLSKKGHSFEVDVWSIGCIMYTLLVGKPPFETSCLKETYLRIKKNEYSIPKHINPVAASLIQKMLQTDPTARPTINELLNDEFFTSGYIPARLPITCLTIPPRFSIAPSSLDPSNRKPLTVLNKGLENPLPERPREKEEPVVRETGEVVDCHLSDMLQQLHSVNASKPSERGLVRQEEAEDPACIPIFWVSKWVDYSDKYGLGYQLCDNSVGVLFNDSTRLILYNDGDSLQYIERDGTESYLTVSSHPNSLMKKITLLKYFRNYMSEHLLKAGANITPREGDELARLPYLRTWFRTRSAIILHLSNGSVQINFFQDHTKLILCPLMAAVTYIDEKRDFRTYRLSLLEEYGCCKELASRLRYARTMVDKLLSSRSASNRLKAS
Four microliter of 25 nM FITC-p-9-mer + 60 nM Plk1 PBD in buffer solution (final concentrations 25 nM and 60 nM respectively) or 4 uL of 25 nM FITC-p-9-mer (final concentration 25 nM) in buffer will be dispensed into a 1,536 Greiner medium-binding black solid plate. Small molecules at final concentrations of 18 nM to 57 uM and positive control phospho-9-mer (sequence: Ac-PPLHSpTAI-NH2) at final concentrations 26 nM to 57 uM and phospho-13-mer (sequence: Ac-[…]pTAI-NH2) at final concentrations of 1 nM to 2.3 uM will be pin-transferred (23 nL) to the plate via a Kalypsys pin-tool robotics equipped with a 1,536-pin array. The reaction plate will be centrifuged for 1 min at 1000 rpm and incubated at room temperature for 10 min. The FITC fluorescence signals will be read using the PerkinElmer ViewLux plate reader at 480 / 20 nm excitation and 540 / 20 nm S and P polarization emission wavelengths. Reagent bottles will be kept submerged into 4 °C recirculating chiller bath and all liquid lines will be covered with aluminum foil to minimize degradation. Library plates will be screened starting from the lowest to the highest concentrations to minimize compound carryover. Vehicle only plates, with DMSO being pin-transferred instead of compound solutions, will be included regularly throughout the screen to record any systematic shifts in assay signal.
(In general: Quantitative high-throughput screening tests each substance at several concentrations.)
Consider `O=S(=O)(c1ccc2ccccc2c1)N1CCN(S(=O)(=O)N2CCOCC2)CC1`, for which the max response, negative = inhibition was -4%. With `Cc1cc(C)nc(SCc2nnc(SCC(=O)Nc3ncc(C)s3)n2Cc2ccco2)n1`, the max response, negative = inhibition was -1.22%. As to `O=C(Cc1ccc(-c2ccccc2)cc1)NC(c1ccccc1)c1ccccc1`, the Potency was 21.2 µM (active). In the case of `Cn1cnc(S(=O)(=O)N2C[C@@H](O)COC[C@@H]3O[C@H](CC(=O)NC4CCC4)CC[C@H]32)c1`, the max response, negative = inhibition is -0.717%.

Consider `O=C(c1ccc(Cl)c(S(=O)(=O)N2CCCCC2)c1)N1CCCCCC1`, for which the max response, negative = inhibition was -9.42%. Turning to `COC(=O)c1c(NC(=O)C2CC(C)=C(C)CC2C(=O)O)sc2c1CCCCC2` (centres undefined), the max response, negative = inhibition is -20.4%. For the compound `COC(=O)c1ccc(NC(=S)NN2CCOCC2)cc1`, the max response, negative = inhibition is -1.75%. In the case of `Cc1cc(C)n2nc(C(=O)N3CCN(Cc4ccc5c(c4)OCO5)CC3)nc2n1`, the max response, negative = inhibition is -1.06%. Still for that read-out and setting: under `CC(C)Nc1nc(NCCOc2ccccc2Cl)c2sccc2n1` stands 4.77%; under `OCC[C@H]1C[C@@H](O)[C@H](O)[C@]2(OCCCc3ccccc32)O1`, -6.7%; under `CC1(Oc2ccc(Cl)cc2)CCN(Cc2csc3ccccc23)C1` (centres undefined), -4.39%. With `COc1ccc(Cl)cc1NC(=O)CCS(=O)(=O)c1ccc(Br)cc1`, the Potency is 15 µM (active).

Consider `CCOC(=O)Cc1csc(NC(=O)CSc2nc(C)cc(=O)[nH]2)n1`, for which the Potency is 11.9 µM (active). Consider `C=CCn1c(SCCOc2ccc(OC)cc2)nnc1C(NC(=O)c1ccc(OC)cc1)C(C)C` (centres undefined), for which the max response, negative = inhibition was -13.7%. Same read-out and setting: under `COC(=O)c1ccc(/C=C2/C(=O)Oc3ccccc32)cc1` stands -0.125%; under `CCN(C(=O)COC(=O)c1sccc1C)c1c(N)n(Cc2ccccc2)c(=O)[nH]c1=O`, -3.78%.

Take `Cc1nc2c(OCc3ccc(Cl)cc3)cccn2c1N(C)Cc1cccs1`: the max response, negative = inhibition was -7.96%. With `Cc1cccc(OCC(=O)Nc2ccc(NC(=O)c3ccco3)c(C)c2)c1`, the max response, negative = inhibition was -7.98%. Still for that read-out and setting: under `COC(=O)C[C@H]1C=C[C@H](NC(=O)c2ccc(F)cc2)[C@@H](CO)O1` stands -25.2%; under `COC(=O)[C@@]12C[C@@H](CC(=O)N3CCCCC3)C(=O)N(Cc3ccc4c(c3)OCO4)C1=CCC(C)(C)C2`, 2.15%. With `Cc1cc(N2C(=O)C(O)=C(C(=O)c3ccc(C)o3)C2c2ccc(OCc3ccccc3)cc2)no1` (centres undefined), the Potency is 21.2 µM (active). As to `Cc1cc(C(=O)OCC(=O)N2C(C)CCCC2C)c2ccccc2n1` (centres undefined), the max response, negative = inhibition was -9.12%. On to `Nc1[nH]c(C(=O)c2ccccc2)c(-c2ccncc2)c1C(=O)NCc1cccc2ccccc12`, for which the max response, negative = inhibition was -5.24%. With `COc1ccc(NC2CCCN(C(=O)c3ccccc3-c3ncc[nH]3)C2)cc1` (centres undefined), the max response, negative = inhibition is -9.12%. The same measure, in the same setting: under `CC(C)n1ncc2c(C(=O)N3CCN(Cc4cccs4)CC3)cc(C3CC3)nc21` stands -8.38%. `C=C1c2c(Cl)ccc(O)c2C(O)=C2C(=O)[C@]3(O)C(O)=C(C(N)=O)C(=O)[C@@H](N(C)C)[C@@H]3[C@@H](O)C12` (some centres undefined): the Potency was 23.8 µM (active). `COc1ccc(CNC(=O)C(C)NCc2ccccc2Cl)cc1` (centres undefined): the max response, negative = inhibition was 5.25%. Turning to `CC(=O)c1ccccc1NC(=O)COC(=O)C1COc2ccccc2O1` (centres undefined), the max response, negative = inhibition is 4.38%. On to `Cc1ccc(NC(=O)c2ccco2)cc1`, for which the max response, negative = inhibition is -4.07%. Regarding `O=C1NC[C@@H](CCCCN2CCN(CCc3ccc(O)cc3)C(=O)C2=O)N(CC2CCCCC2)C1=O`, the max response, negative = inhibition is -8.33%. Same read-out and setting: under `Cc1ccc(C)c(NC(=O)C2CCCN2C(=O)OC(C)(C)C)c1` (centres undefined) stands -4.64%; under `CN1CCN(CCCCOc2ccccc2-c2ccccc2)CC1`, -11.3%. On to `Cc1cccc(NC(=O)c2cc(S(=O)(=O)N3CCC4(CC3)OCCO4)ccc2F)c1`, for which the Potency was 26.7 µM (active). As for `O=C(O)/C=C/C(=O)NNc1ccc([N+](=O)[O-])cc1`, the Potency is 6.7 µM (active). In the case of `CC1CCN(c2ccc3c(c2)S(=O)(=O)c2cc(C(=O)O)ccc2C3=O)CC1`, the max response, negative = inhibition is 2.83%. Same read-out and setting: under `O=C(CCNS(=O)(=O)c1ccccc1C(F)(F)F)NCc1ccc2c(c1)OCO2` stands -4%; under `CCOC1=C2[C@@H](CN(S(=O)(=O)c3ccc(C)cc3)[C@H]2c2ccccc2F)[C@H]2C(=O)N(Cc3ccccc3)C(=O)[C@H]2C1`, -14.5%. Turning to `Cc1ccc(C)c(S(=O)(=O)N2CCN(C(=O)Nc3ccccc3)CC2)c1`, the max response, negative = inhibition was -2.91%. Turning to `CC(CNC(=O)c1ccc(Br)o1)NC(=O)c1ccc(Br)o1` (centres undefined), the Potency is 2.99 µM (active).

As to `O=C(COc1ccccc1F)Nc1nc(-c2ccccn2)cs1`, the Potency was 11.9 µM (active). Regarding `COC(=O)[C@]12CCCCC=C1N(Cc1ccc3c(c1)OCO3)C(=O)[C@H](CC(=O)N1CCOCC1)C2`, the max response, negative = inhibition is -9.01%. On the same count and under the same terms, under `O=C(CN1CCN(Cc2ccccc2)CC1)NC(c1ccccc1)c1ccccc1` stands -13.1%; under `Cc1cnc(C(=O)N2CCCC(C(=O)c3ccc(C(F)(F)F)cc3)C2)cn1` (centres undefined), 6.24%; under `O=C1c2ccccc2-c2ccccc2NC1O` (centres undefined), -5.82%.
